Assay results as given in the supplement of paper PMC4466236.
The full ranking holds about 33,000 sequences; the median of “E-score (dimensionless, -0.5 to 0.5)” is about -0.058, and the highest 2% start at about 0.35. Only a selection was taken, and the highest values are over-represented in it overall.

The sequences below were run on MvaT (assay: PBM 8-mer E-score (mean of HK and ME arrays) (E-score (dimensionless, -0.5 to 0.5)); higher = stronger relative binding preference).
Description: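 Protein binding microarray: GST-tagged full-length MvaT (P. aeruginosa PAO1) bound to two universal double-stranded 60-mer arrays (ME and HK), each with a constant 25-mer primer and a variable 35-mer region covering all 8-mers. The 8-mer E-score (rank-based, range -0.5 to 0.5, >0.45 = specific binding) is the mean of the two arrays.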

| Sequence | PBM 8-mer E-score |
| --- | --- |
| AGGACGGA | -0.0832 |
| AAGTACTT | 0.41 |
| ATCAAGGC | -0.14 |
| GGACCAAA | -0.139 |
| AAATACTT | 0.246 |
| TATTTACA | 0.374 |
| CTAAATCA | 0.0639 |
| ATTAAAAA | 0.321 |
| AGGCTAAG | -0.0142 |
| ACCTAACA | -0.00971 |
| CAATACAA | 0.199 |
| AGTGGGCA | 0.0126 |
| CCCTACCC | -0.224 |
| GCTATTTA | 0.252 |
| AGGCATCG | -0.134 |
| CTTAAAAG | 0.166 |
| AAATTGTC | 0.22 |
| CAAGTAGA | 0.141 |
| AGACAGGA | -0.156 |
| GTATCTTA | 0.194 |
| GAAATAAA | 0.405 |
| GGTAATAC | 0.249 |
| CTTATTTA | 0.391 |
| ATTATACA | 0.388 |
| TACAAATA | 0.355 |

| Sequence | PBM 8-mer E-score |
| --- | --- |
| AGTTAAGG | 0.135 |
| TGCTCACA | -0.0823 |
| TATATGCA | 0.412 |
| TGTATAAA | 0.258 |
| CTATAACA | 0.297 |
| ATAAATCC | 0.25 |
| GACTTTGC | 0.127 |
| GAAATTAA | 0.331 |
| CGGTAAGC | -0.0976 |
| AATTCACA | 0.206 |
| GCAGCTAA | 0.0363 |
| CGGCTTGA | -0.132 |
| GGTATAAC | 0.226 |
| CTTAATGA | 0.0908 |
| CATTCCCC | -0.183 |
| CGGTTGCC | -0.279 |
| AAAATAAC | 0.378 |
| AACATCCC | 2.53e-05 |
| GCTAGGAA | -0.167 |
| CTTATAAA | 0.377 |
| AGTTCGAT | 0.171 |
| ATCGTATA | 0.115 |
| AGGAATTA | 0.226 |
| CCTATAAG | 0.0158 |
| AGTAATGA | 0.165 |

| Sequence | PBM 8-mer E-score |
| --- | --- |
| CTTTTCTC | -0.00236 |
| ACGATTAT | 0.245 |
| AGATAATA | 0.366 |
| GTTTAATA | 0.407 |
| AGATATGG | 0.00259 |
| TCTTTTAA | 0.296 |
| CTTCGAGC | -0.301 |
| TATATTCA | 0.373 |
| TATCGAAA | 0.144 |
| AAATGTAG | 0.0975 |
| TAATAAGA | 0.375 |
| CCGACTAG | -0.0959 |
| ACTAAAAT | 0.39 |
| ATTAATAA | 0.468 |
| ACTATTCT | 0.208 |
| CTAATATC | 0.299 |
| ATAGTCAA | 0.165 |
| ATTTATAA | 0.459 |
| ACTATACT | 0.228 |
| AAATGTAA | 0.373 |
| CGTAATTA | 0.31 |
| AACCTGCT | -0.0689 |
| CCTATTAA | 0.249 |
| GATTGAAA | 0.12 |
| CAAAACAC | 0.0954 |

| Sequence | PBM 8-mer E-score |
| --- | --- |
| GAATGGCA | -0.00364 |
| ATAATAGA | 0.364 |
| GATGTATA | 0.289 |
| TACATTAA | 0.38 |
| GCCGAGAA | -0.0283 |
| AAGTTAGT | 0.322 |
| ACTCTGGC | -0.165 |
| AAAAATAG | 0.0973 |
| GTAACTCA | 0.116 |
| CACATATC | 0.178 |
| AAATCAGT | 0.111 |
| AATGTTTG | 0.212 |
| GGCCCCTA | -0.222 |
| CTAAATTA | 0.336 |
| CTTTAATC | 0.141 |
| GTTGGCCA | -0.0756 |
| CAGACAAA | 0.0494 |
| GTAATAGA | 0.164 |
| ACATATGC | 0.129 |
| ATTAAGAA | 0.282 |
| GCATTTTA | 0.177 |
| GAACATTC | -0.0126 |
| ATATTAAC | 0.434 |
| ACAACAAT | 0.372 |
| ATTAACAG | 0.334 |

| Sequence | PBM 8-mer E-score |
| --- | --- |
| CTCGGAAG | -0.0476 |
| ATAGTTTC | 0.275 |
| GATAGGAA | -0.0142 |
| AACTGGGG | -0.149 |
| CATAAGAA | 0.126 |
| ACAGTTAT | 0.305 |
| ATGTATAA | 0.35 |
| ATTAATGA | 0.363 |
| ATCACTCG | 0.0455 |
| CTATTAAG | 0.17 |
| GATAGTAA | 0.284 |
| ATAAAGGA | 0.0948 |
| ATGACTCA | -0.062 |
| ATTATATA | 0.47 |
| GACTTTAA | 0.262 |
| TGCATCCA | -0.0802 |
| AAATTGTA | 0.267 |
| CATTAAGG | 0.0854 |
| CTATAGAG | -0.125 |
| ATTATTGG | 0.293 |
| ATGATAAC | 0.178 |
| AATATACT | 0.421 |
| AAATAATT | 0.438 |
| TAAAATCA | 0.198 |
| CATATAGG | 0.151 |

| Sequence | PBM 8-mer E-score |
| --- | --- |
| GTCCAATA | 0.0714 |
| AATTAAGG | 0.37 |
| CAGGATGG | -0.189 |
| GTTAATCA | 0.183 |
| CATGATAC | 0.111 |
| ACATTAGG | 0.0719 |
| AATATTGC | 0.307 |
| ATGTCAAC | 0.0323 |
| TTAAGAAA | 0.242 |
| AGATTAAC | 0.173 |
| CAAGCAGA | -0.0444 |
| TCTTATCA | 0.177 |
| AGTAATAT | 0.418 |
| TGTTACAA | 0.257 |
| TATAACAA | 0.355 |
| ACTATAGA | 0.127 |
| CGTAATAG | 0.173 |
| GAGCAAAC | -0.0867 |
| AGTTATAG | 0.316 |
| AGGGCCTG | -0.226 |
| ATAACTTG | 0.38 |
| CCCTCACA | -0.151 |
| CATGTATA | 0.264 |
| CTATACTC | -0.0354 |
| ACATGTAA | 0.361 |

| Sequence | PBM 8-mer E-score |
| --- | --- |
| CACATATA | 0.405 |
| AAACTATC | 0.301 |
| TAAATCAA | 0.341 |
| ACTAAAAC | 0.289 |
| ATCTGCAT | 0.0581 |
| AACCTTAC | -0.0526 |
| CTTATCGC | 0.049 |
| ATCTATTG | 0.082 |
| CCAATTCA | -0.0716 |
| CGCTTTAA | 0.0497 |
| GTCGTGAA | -0.22 |
| CGCACCCG | -0.242 |
| AGTAAAAT | 0.308 |
| ACTAATGA | 0.138 |
| AAATAATA | 0.428 |
| AAATTATG | 0.233 |
| TAATATCA | 0.421 |
| AATATTCT | 0.36 |
| AAATATTC | 0.363 |
| ACCAGGAG | -0.239 |
| ACAATACT | 0.223 |
| GCCCACGA | -0.205 |
